# High-throughput results (PubChem BioAssay)
# AGP1 TOR yeast: alters AGP1-GFP fluorescence in TOR pathway yeast screen | S. cerevisiae AGP1-GFP multiplex flow cytometry, 3 h; GFP as percent of DMSO wells | GFP response vs DMSO, % at 10 µM | hit rate 0.02% among 320,000 | AID 2066;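 active = GFP response relative to DMSO above a set limit, near screen average plus 3 SD, cut at about 150% in these data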;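 also: median GFP channel fluorescence of the gated AGP1 strain per well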
# MEP2 TOR yeast: yeast TOR pathway MEP2-GFP modulation | S. cerevisiae MEP2-GFP strain, flow cytometry GFP, 3 h; 100% = DMSO control level | GFP response vs DMSO, % at 10 µM | hit rate 0.51% among 330,000;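 active = GFP response versus DMSO above a set limit, roughly screen mean plus 3 SD, cut at about 180% in these data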;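 also: median GFP fluorescence of the barcode-gated MEP2-GFP cells per well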
# CIT2-GFP yeast: yeast TOR pathway CIT2-GFP modulation. S. cerevisiae CIT2-GFP strain, flow cytometry, 3 h; 100 means same as DMSO wells. GFP response vs DMSO, % at 10 µM. hit rate 0.065% among 320,000. AID 2029;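 active = GFP response relative to DMSO above a set limit, near the screen mean plus 3 SD, cut at about 150% in these data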;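 also: ratio of well median GFP fluorescence to mean of DMSO wells on the plate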
# VLA-4 inh: inhibition in a human VLA-4 binding assay; AID 2557; inhibition, % (about 7 µM as worked out from the volumes in the protocol); VLA-4 expressing cells, ligand binding flow cytometry; hit rate 0.2% among 330,000; in the data active = inhibition above about 50%
# RPL19A-GFP yeast: yeast TOR pathway RPL19A-GFP modulation. S. cerevisiae RPL19A-GFP strain, flow cytometry, 3 h; stronger effect = lower value. percent response vs DMSO, % at 10 µM. hit rate 0.3% among 330,000. AID 2025;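 active = percent response vs DMSO below 50%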;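 also: median channel GFP fluorescence of the barcoded RPL19A-GFP strain; ratio of sample median GFP to plate DMSO average so 100% = DMSO; lower means less RPL19A-GFP as with rapamycin TOR inhibition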
# LAP4 TOR yeast: alters LAP4-GFP fluorescence in TOR pathway yeast screen. S. cerevisiae LAP4-GFP multiplex, flow cytometry GFP, 3 h; median GFP as percent of DMSO wells. GFP response vs DMSO, % at 10 µM. hit rate 0.34% among 320,000. AID 2023;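 active = GFP response vs DMSO above a set limit, about the screen mean plus 3 SD, cut at about 150% in these data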
# LAP4-GFP pick2: reconfirmed LAP4-GFP TOR pathway modulator in yeast; hit rate 20% among 590; S. cerevisiae LAP4-GFP strain, flow cytometry GFP, 3 h; shares compounds with LAP4 TOR yeast; GFP response vs DMSO, % at 10 µM; AID 2621;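 active = GFP signal as percent of the solvent control above about 150%, meaning raised reporter expression, limit read from the data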;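 also: ratio of well median GFP fluorescence to plate DMSO mean so 100% = DMSO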
# MEP2-GFP pick2: yeast MEP2-GFP modulation, second cherry pick; S. cerevisiae MEP2-GFP strain, flow cytometry GFP, 3 h; hit rate 10% among 590; shares compounds with LAP4 TOR yeast; GFP response vs DMSO, % at 10 µM; AID 2622;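 active = GFP signal above 150% of the solvent control wells, that is a rise of more than half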;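 also: median channel GFP fluorescence of all gated yeast cells per well; ratio of median GFP to plate DMSO average so 100% = DMSO level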
# RPL19A GFP CP2: second confirmation of modulators of TOR reporter RPL19A-GFP in yeast | shares compounds with LAP4 TOR yeast | S. cerevisiae RPL19A-GFP strain, flow cytometry GFP, 3 h; stronger effect = lower value; 100% means same as DMSO wells | GFP response vs DMSO, % at 10 µM | hit rate 3% among 590 | AID 2623;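 active = under 65% GFP response relative to DMSO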;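 also: median GFP channel fluorescence per well over the all cells gate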
# CIT2 GFP CP2: second confirmation of modulators of TOR reporter CIT2-GFP in yeast; S. cerevisiae CIT2-GFP strain, flow cytometry GFP, 3 h; DMSO control wells read 100%; hit rate 8% among 590; shares compounds with LAP4 TOR yeast; AID 2624; GFP response vs DMSO, % at 10 µM;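 active = GFP response vs DMSO above about 150%, limit read from the data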;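 also: median green fluorescence per well over all gated yeast cells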
# AGP1 GFP CP2: yeast AGP1-GFP TOR reporter modulation, second cherry pick; shares compounds with LAP4 TOR yeast; S. cerevisiae AGP1-GFP strain, flow cytometry GFP, 3 h; percent response vs DMSO, % at 10 µM; 590 tested, under 10 active; AID 2643;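 active = over 150 percent of DMSO response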;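 also: median GFP channel fluorescence over all cells without mother daughter split; sample median GFP divided by mean DMSO control so 100% equals DMSO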
# Yeast autofluor: counter-screen for compound autofluorescence in yeast s288c cells; shares compounds with LAP4 TOR yeast; S. cerevisiae s288c, 520 nm autofluorescence, flow cytometry, 3 h; stronger effect = higher value; zero means same as solvent-only cells; fluorescence change (kMESF span) at 33 µM; 610 tested, under 10 active; AID 2757;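 active = fluorescence span over the dose series, or activity score, above about 33, limit read from the data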
# Yeast autofl DR: counter-screen for autofluorescence of TOR hits in yeast s288c | shares compounds with LAP4 TOR yeast | S. cerevisiae s288c parental, compound autofluorescence, flow cytometry, 3 h | fluorescence change (span) at 33 µM | 110 tested, under 10 active;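 active = fluorescence change span, or the activity score built from it, above 25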
# TORC1 bypass gr: wildtype yeast growth loss with TORC1 bypass cells unaffected | growth rating (0-3) at 30 µM | shares compounds with LAP4 TOR yeast | 120 tested, under 10 active | S. cerevisiae BY4741 spot growth rating, 48-72 h; stronger effect = lower value;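 active = growth rating at most 1 for wild type yeast while the TORC1 bypass strain still grows fully, rated 3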
# An asterisk follows results filed as active; . = not tested or not shown; + = active, no number. Sampled rows, rich in hits. Any-hit rate of the full collection: about 1.1%.
SMILES,AGP1 TOR yeast,MEP2 TOR yeast,CIT2-GFP yeast,VLA-4 inh,RPL19A-GFP yeast,LAP4 TOR yeast,LAP4-GFP pick2,MEP2-GFP pick2,RPL19A GFP CP2,CIT2 GFP CP2,AGP1 GFP CP2,Yeast autofluor,others
CC1(C)C[C@H](O)[C@]2(CO)[C@H](O)C[C@]3(C)C(=CCC4[C@@]5(C)CC[C@H](O)C(C)(C)C5CC[C@]43C)[C@@H]2C1 (some centres undefined),102.2,92.0,97.1,4.4,95.4,105.2,.,.,.,.,.,.,
CCn1c(CSc2n[nH]c(N)n2)nc2cc(C(=O)O)ccc21,104.2,178.4*,109.1,8.5,100.8,124.6,97.1,98.2,99.8,100.7,101.3,.,
CCC(C(=O)Nc1cccc(S(=O)(=O)N(C)c2ccccc2)c1)c1ccccc1 (centres undefined),103.6,107.5,104.8,8.5,104.9,95.9,.,.,.,.,.,.,
COc1cc(/C=C2\CC/C(=C\c3cc(OC)c(O)c(OC)c3)C2=O)cc(OC)c1O,104.9,184.5*,125.9,-200.5,97.5,138.3,146.2,141.4,111.2,165.1*,111.3,2.73,
Cn1cc(C(=O)NS(=O)(=O)Nc2ccc(Br)cn2)c2ccccc21,106.3,110.3,107.4,15.9,107.8,100.9,.,.,.,.,.,.,
COc1cccc(-n2c(Cc3cc(=O)[nH]c(=O)[nH]3)nnc2SC(C)C)c1,104.0,99.7,99.0,-2.0,97.6,100.0,.,.,.,.,.,.,
CC(C)CN1CCN(Cc2cnc(-c3ccc(Cl)cc3)nc2)CC1CCO (centres undefined),80.9,152.3,86.5,19.2,62.0,96.5,102.9,111.5,100.4,98.4,102.5,.,
Cc1nc(N2CCN(c3ccccc3O)CC2)c2c(-c3ccccc3)csc2n1,102.8,112.2,96.3,-3.9,103.8,99.1,.,.,.,.,.,.,
O=C(N[C@@H](Cc1ccccc1)C(=O)CCl)OCc1ccccc1,76.7,87.6,60.8,27.2,99.5,150.5*,140.3,103.1,96.3,90.4,95.7,.,
N#Cc1nc(Nc2cccc(Cl)c2)c2ncn(C3CCCC3)c2n1,100.3,96.5,99.2,41.4,95.8,99.0,.,.,.,.,.,.,
COc1ccc(C(C)=O)cc1CC(=O)Nc1ccccc1-c1ccccc1,101.2,103.5,99.7,1.3,103.5,96.1,.,.,.,.,.,.,
Cc1ccc(-n2nc(C(=O)NN)c(C)c(C#N)c2=O)cc1Cl,58.5,+,122.9,-3.4,89.6,102.2,101.2,97.8,97.2,108.5,101.7,.,
O=C(Cn1nc(C(=O)O)c2ccccc2c1=O)Nc1cc(S(=O)(=O)N2CCCCC2)ccc1Cl,90.4,97.2,101.0,2.0,93.7,91.2,.,.,.,.,.,.,
CSc1nnc2c3cc(F)ccc3n(C)c2n1,66.8,101.8,79.4,-97.8,63.6,87.2,99.0,98.2,56.9*,96.1,61.5,0.51,Yeast autofl DR=0.22;TORC1 bypass gr=3
C/C(=N\NS(=O)(=O)c1ccc([N+](=O)[O-])cc1)c1ccc(NC(=O)c2ccco2)cc1,75.3,153.6,83.0,4.6,52.1,89.8,103.2,97.8,101.2,98.7,99.5,.,
O/C=c1\ccc2cccc3nc(C(F)(F)F)nc1c23,103.6,233.1*,241.6*,-307.5,115.4,172.7*,.,.,.,.,.,8.36,
CNc1nc(N)cc(Nc2cccc(Cl)c2)n1,.,.,.,.,.,.,.,.,.,.,.,.,TORC1 bypass gr=3
C/C1=C\CCC2C(/C=C(\C)CC1)OC(=O)C2CN1CCCCC1 (centres undefined),101.7,96.8,98.4,33.6,97.1,98.5,.,.,.,.,.,.,
CCOc1ccccc1N1CCN(C(=O)c2cc(-c3cc(OC)ccc3OC)nc3ccccc23)CC1,96.2,103.2,93.9,-5.2,102.5,92.7,.,.,.,.,.,.,
O=C(O)c1cccc(CN2C(=O)S/C(=C/c3cccc([N+](=O)[O-])c3)C2=O)c1,22.4,155.5,81.5,19.6,53.1,102.5,98.1,99.8,102.8,102.9,98.8,.,
CC(OC(=O)c1ccco1)C(=O)Nc1nc(-c2ccccc2)cs1 (centres undefined),100.7,93.9,64.1,9.8,77.9,176.9*,120.2,94.3,98.2,102.9,98.8,0,
CC1(C)C(=O)Nc2ccccc2N1C(=O)COc1ccccc1C#N,116.7,99.0,92.4,0.4,86.8,157.6*,100.2,99.6,98.5,107.1,99.3,.,
Cc1cc(N2CCN(S(=O)(=O)c3ccc(Br)cc3)CC2)n2ncnc2n1,28.2,142.0,84.2,0.6,50.2,85.0,103.2,108.3,98.0,102.9,96.2,.,
O=C(COC(=O)c1ccc(S(=O)(=O)NCc2ccco2)cc1)NCC1CCCCC1,92.0,93.8,90.3,14.4,89.9,94.1,.,.,.,.,.,.,
COC(=O)Nc1ccc(S(=O)(=O)N2CCN(C)CC2)cc1,108.3,109.7,103.7,-3.7,102.1,99.5,.,.,.,.,.,.,
SMILES,AGP1 TOR yeast,MEP2 TOR yeast,CIT2-GFP yeast,VLA-4 inh,RPL19A-GFP yeast,LAP4 TOR yeast,LAP4-GFP pick2,MEP2-GFP pick2,RPL19A GFP CP2,CIT2 GFP CP2,AGP1 GFP CP2,Yeast autofluor,others
Cc1c(C)c2ccc(Oc3ccc([N+](=O)[O-])cc3C(F)(F)F)c(C)c2oc1=O,102.3,106.3,92.1,-2.8,101.0,101.0,101.0,104.8,102.5,102.9,100.5,0.1,
Cn1c(SCC(=O)N2c3ccccc3Sc3ccccc32)nc2ccccc21,92.9,87.0,84.1,0.0,99.7,97.2,.,.,.,.,.,.,
CCCN(C(=O)CSc1ccccc1C(=O)O)C1CCS(=O)(=O)C1 (centres undefined),101.6,93.0,84.4,20.9,90.3,99.8,.,.,.,.,.,.,
COc1cc(SSc2cc(OC)cc([N+](=O)[O-])c2N)c(N)c([N+](=O)[O-])c1,87.7,82.8,108.0,-4.5,58.3,235.9*,.,.,.,.,.,1.01,
COc1cc(Cl)c(C)cc1NCC(=O)Nc1cccc(S(=O)(=O)N2CCCC2)c1,103.5,96.5,102.6,10.6,97.7,100.0,.,.,.,.,.,.,
CCOc1ccc(C(=O)Nc2ccc3c(c2)OCCO3)cc1,83.1,90.3,89.9,12.8,92.2,84.0,.,.,.,.,.,.,
